Screening data as filed in PubChem BioAssay.
Luc counter – blocks Kinase-Glo luciferase, a counter-screen artifact. Potency, µM (titrated, usually from 38.3 µM), actives largely listed as inhibitors. 200,000 compounds, 0.28% hits. Q27757. Kinase-Glo luciferase, ATP luminescence, 8 min; note: nearly all actives have a fitted effect of over 60% in size
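Compound is pinned into ATP-containing buffer (10 uM ATP, imidazole pH 7.2, 7 mM MgCl2). Kinase-Glo luciferase reagent is then added. Light output is recorded following an 8-min room-temperature incubation.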
FLuc modulator – firefly luciferase modulation, counter-screen for miR-21 project; P08659; purified FLuc, Km substrates, luminescence inhibition; Potency, µM (doses to about 57.5 µM), most hits filed as inhibitors; 360,000 compounds, 6.9% hits; note: nearly all actives have a fitted effect of over 55% in size
Target sequence (P08659 whole entry, looked up): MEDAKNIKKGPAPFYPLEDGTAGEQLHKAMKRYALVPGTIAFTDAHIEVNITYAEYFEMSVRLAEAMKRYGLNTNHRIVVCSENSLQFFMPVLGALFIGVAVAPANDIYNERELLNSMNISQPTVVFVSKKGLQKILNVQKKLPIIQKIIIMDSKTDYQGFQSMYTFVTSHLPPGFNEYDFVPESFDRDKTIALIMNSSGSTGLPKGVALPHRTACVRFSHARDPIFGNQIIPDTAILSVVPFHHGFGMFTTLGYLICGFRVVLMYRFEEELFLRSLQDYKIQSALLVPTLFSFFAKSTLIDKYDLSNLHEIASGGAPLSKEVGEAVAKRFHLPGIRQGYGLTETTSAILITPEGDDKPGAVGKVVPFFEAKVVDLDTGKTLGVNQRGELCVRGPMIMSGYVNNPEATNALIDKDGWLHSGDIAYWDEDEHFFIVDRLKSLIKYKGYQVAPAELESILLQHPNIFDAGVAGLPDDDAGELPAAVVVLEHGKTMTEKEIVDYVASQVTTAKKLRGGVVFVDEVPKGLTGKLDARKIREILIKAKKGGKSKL
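Purified P. pyralis luciferase, 10 nM final, with Km-level 10 uM D-luciferin and 10 uM ATP in 50 mM Tris acetate pH 7.5, 10 mM Mg acetate, 0.01% Tween-20, 0.05% BSA; 6-point qHTS titration about 60 µM downward; luminescence read.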
Rab9 promoter act – Rab9 promoter activation; 320,000 compounds, 2.8% hits; Potency, µM (doses to about 9.22 µM), usual class: activators; AID 485297; Huh7 Rab9 promoter-luciferase reporter, luminescence, 24 h; note: nearly all actives have a fitted effect of over 60% in size
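Promoter activation is measured as luciferase luminescence in Huh7 cells stably transfected with a Rab9 promoter–luciferase construct, following 24 h compound exposure at 37 °C and 10 min reagent incubation at ambient temperature.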
NPC1 promoter act – activates the NPC1 promoter; AID 485313; Huh7 NPC1 promoter luciferase reporter, 24 h; 320,000 compounds, 2.4% hits; Potency, µM (doses to about 9.22 µM), actives largely listed as activators; note: nearly all actives have a fitted effect of over 60% in size
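Luminescence from an NPC1 promoter-driven luciferase reporter in stably transfected Huh7 cells was measured after 24 h compound treatment at 37 °C, followed by 10 min ambient incubation with luciferase detection reagent.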
ELG1 genotox – inducers of genotoxicity in HEK293T ELG1-luciferase cells | HEK293T ELG1-luciferase reporter, luminescence, 16 h | 330,000 compounds, 1.3% hits | Potency, µM (top dose mostly 46 µM), actives largely listed as activators; note: nearly all actives have a fitted effect of over 60% in size
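Genotoxicity was scored as increased ELG1-luciferase reporter signal, measured by ONE-Glo luminescence (30 min, room temperature). Compound or vehicle exposure of the HEK293T reporter cells lasted 16 hr at 37°C.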
SMN2 splice up – SMN2 splice variant enhancement; 210,000 compounds, 2.8% hits; Potency, µM (top dose mostly 46.1 µM), usual class: activators; HEK293 SMN2-luciferase splicing reporter, luminescence, 30-36 h; note: nearly all actives have a fitted effect of over 55% in size
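HEK293 cells carry an SMN2 […]–luciferase reporter in which exon 7 inclusion puts luciferase in frame. Cells were plated 10-12 h before compound addition, then incubated 30-36 h at 37C. ONE-Glo luminescence was read; sodium butyrate at 4.5 mM final served as control.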
Of the large screens only hits and unclear results are named; the others gave an inactive call. Most compounds without a hit are left out; they make up all but 7.5% or so of the library. Calls come from the whole dose curve; as a rule, active = well fitted curve in the direction sought with a large enough effect; inconclusive = small, poorly fitted or top-dose-only effect, or another doubt; inactive = no such curve, though single readings can be large; an effect the other way counts as inactive or inconclusive.

COc1cc(/C=C/[N+](=O)[O-])ccc1OC(=O)c1cc2ccccc2oc1=O	FLuc modulator 6µM, ELG1 genotox inconclusive (no result: Luc counter, SMN2 splice up)
Cc1cc(Cl)c2oc(C(=O)N(C)Cc3ccon3)c(C)c2c1	FLuc modulator 13µM, Rab9 promoter act 2.8µM, NPC1 promoter act 4µM, ELG1 genotox 18µM (no result: Luc counter, SMN2 splice up)
CCc1nnc(NS(=O)(=O)c2ccc(NC(=O)/C=C/c3ccccc3Cl)cc2)s1	FLuc modulator 19µM
Fc1ccc(SCCc2ccccn2)cc1	FLuc modulator 17µM, Rab9 promoter act inconclusive, ELG1 genotox inconclusive (no result: Luc counter, SMN2 splice up)
C/C(=N\NC(=O)c1ccncc1)c1cccs1	ELG1 genotox inconclusive (no result: SMN2 splice up)
Cc1ccc(NC(=O)C2CCCN(S(=O)(=O)c3c(C)n[nH]c3C)C2)cc1C (stereo not given)	none (no result: Luc counter, Rab9 promoter act, NPC1 promoter act, ELG1 genotox)
COc1ccc(CNc2nc(-c3ccccc3)nn2S(=O)(=O)c2ccccc2)cc1	none (no result: Luc counter, Rab9 promoter act, NPC1 promoter act, ELG1 genotox)
Fc1ccccc1/C=N/Nc1nc2ccccc2o1	FLuc modulator 3µM, Rab9 promoter act 2.2µM, NPC1 promoter act 2.8µM, ELG1 genotox inconclusive (no result: Luc counter, SMN2 splice up)
COc1cccc(Cn2c(=O)n(-c3ccc(C)c(F)c3)c(=O)c3sc4ccccc4c32)c1	none (no result: Luc counter, Rab9 promoter act, NPC1 promoter act, ELG1 genotox)
CCc1ccc(C2=NN(S(C)(=O)=O)C(c3cccs3)C2)cc1 (stereo not given)	Luc counter 13µM, FLuc modulator 2.4µM, Rab9 promoter act 1.6µM, NPC1 promoter act 1µM, ELG1 genotox 3.3µM, SMN2 splice up 10µM
CCC(C)C(=O)N1CCc2cc(-c3csc(N)n3)ccc21 (stereo not given)	FLuc modulator 5.4µM, Rab9 promoter act 1.4µM, NPC1 promoter act 2.5µM, ELG1 genotox 5.8µM, SMN2 splice up 11µM
COc1cc(/C=C2\SC(=S)N(CC(=O)O)C2=O)ccc1OC(=O)c1ccco1	FLuc modulator 7.6µM, NPC1 promoter act inconclusive (no result: Luc counter, SMN2 splice up)
CS(=O)(=O)N1N=C(c2ccc(Br)cc2)CC1c1cccs1 (stereo not given)	FLuc modulator 15µM, Rab9 promoter act inconclusive, NPC1 promoter act inconclusive, ELG1 genotox inconclusive
CS(=O)(=O)N1N=C(c2ccccc2)CC1c1ccc2nccnc2c1 (stereo not given)	FLuc modulator inconclusive
CC(C)NC(=O)c1ccc2c3n(nc2c1)-c1ccc(Cl)cc1CO3	FLuc modulator 1.9µM, Rab9 promoter act 1.4µM, NPC1 promoter act 1.3µM, ELG1 genotox inconclusive (no result: Luc counter, SMN2 splice up)
O=C(CSc1nc2c([nH]c3ccccc32)c(=O)n1-c1ccccc1F)Nc1cccc(Cl)c1	none (no result: Luc counter, Rab9 promoter act, NPC1 promoter act, ELG1 genotox, SMN2 splice up)
CC(=C/c1ccco1)/C=N/NC(=O)CSc1nnc(SCc2ccc(C)cc2)s1	FLuc modulator 2.7µM
COc1cc(NC(=O)c2c(C)oc3ncnc(N4CCCCC4)c23)cc(OC)c1	none (no result: Luc counter, Rab9 promoter act, NPC1 promoter act, ELG1 genotox, SMN2 splice up)
Cc1cc(Br)ccc1OCC(=O)NNC(=O)c1cnccn1	FLuc modulator 16.9µM
COC(=O)C(Cc1c[nH]c2ccccc12)NC(=O)c1cc(-c2ccc(OC)c(OC)c2)oc1C (stereo not given)	none
Cc1cccc(CNC(=O)CCCN2C(=O)c3cccnc3Oc3ccccc32)c1	none (no result: Luc counter, Rab9 promoter act, NPC1 promoter act, ELG1 genotox, SMN2 splice up)
CCN1CCN(c2nc(C)nc3c2sc(=S)n3C)CC1	none
Cc1nc2ccc(-c3nc4ccc(N)cc4[nH]3)cc2[nH]1	FLuc modulator 4.8µM, Rab9 promoter act inconclusive, NPC1 promoter act inconclusive (no result: SMN2 splice up)
Cc1cc(Cl)c2oc(C(=O)N(C)C3CCOC3)c(C)c2c1 (stereo not given)	FLuc modulator 21µM, Rab9 promoter act 4µM, NPC1 promoter act inconclusive, ELG1 genotox inconclusive (no result: Luc counter, SMN2 splice up)
COC(=O)c1ccc(C(NC(=O)c2cccnc2)NC(=O)c2cccnc2)cc1	none
c1ccc2cc(-c3cc4ccccn4c3)ccc2c1	FLuc modulator 0.85µM, Rab9 promoter act 3.2µM, NPC1 promoter act 3.2µM, ELG1 genotox 3.7µM, SMN2 splice up 11µM
Nc1ccc(-c2nc3cc(N)ccc3o2)cc1	FLuc modulator 2.7µM, Rab9 promoter act 0.63µM, NPC1 promoter act 0.4µM, ELG1 genotox 5.2µM (no result: Luc counter, SMN2 splice up)
Cc1occc1C(=O)Nc1ccc(Br)cc1F	FLuc modulator 21.3µM, Rab9 promoter act 3.16µM, NPC1 promoter act inconclusive, ELG1 genotox inconclusive
